Measurements as given in PubChem BioAssay (NCATS).
Where “and” joins values, the source holds several entries; their conditions need not be identical. Equal entries are not always repeated. Results filed as inconclusive are left out. Calls of active or inactive are those of the source. The call rests on the fitted dose curve; in most records, active means well fitted inhibition curve with a large enough effect; inconclusive means small, poorly fitted or top-dose-only effect; inactive means flat fitted curve, though single readings scatter. Where a SMILES comes first, the peptide text is derived from it. [ ]: non-standard residue; d: D form. pGlu = O=C1CC[C@@H](C(=O)O)N1; Thz = O=C(O)[C@@H]1CSCN1

How the values were obtained:
[1] = tested on: CRL-7250; test: Cytotoxic Profiling of Annotated Libraries Using Quantitative High-Throughput Screening (AID 1296008); settings: Five cell lines viability, CellTiter-Glo ATP luminescence, 48-72 h; max response: stronger effect = lower value; on max response: on the % scale 0 is the no-effect control and ±100 the full control effect
Summary of the method: (§1)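 Compounds were pin-transferred onto cells and incubated 48 or 72 hr at 37 degree Celsius, 95% humidity. CellTiter-Glo was added, plates sat 10 min at room temperature, then ATP-coupled luminescence was imaged as the viability read-out.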

[2] = tested on: HEK293; test: as above; settings: Five cell lines viability, CellTiter-Glo ATP luminescence, 48-72 h; max response: stronger effect = lower value
Summary of the method: as §1

[3] = tested on: HaCat; test: as above; settings: Five cell lines viability, CellTiter-Glo ATP luminescence, 48-72 h; max response: stronger effect = lower value
Summary of the method: as §1

[4] = tested on: KB-3-1; test: as above; settings: Five cell lines viability, CellTiter-Glo ATP luminescence, 48-72 h; max response: stronger effect = lower value
Summary of the method: as §1

[5] = tested on: SC27B; test: qHTS profiling for inhibitors of Plasmodium falciparum proliferation (AID 504749); settings: P. falciparum in erythrocytes, SYBR Green DNA, 72 h; series mostly up to 28.7 µM
Summary of the method: (§2)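 Fluorescence of SYBR Green-bound parasite DNA, read at 485/535 nm, served as the growth measure. Infected erythrocytes were cultured with compound 72 h; artemisinin (0.29 uM) and DMSO wells defined the normalization range.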

[6] = tested on: TAB109; test: as above; settings: P. falciparum in erythrocytes, SYBR Green DNA, 72 h; series mostly up to 28.7 µM
Summary of the method: as §2

[7] = tested on: TAB113; test: as above; settings: P. falciparum in erythrocytes, SYBR Green DNA, 72 h; series mostly up to 28.7 µM
Summary of the method: as §2

[8] = tested on: TAB165; test: as above; settings: P. falciparum in erythrocytes, SYBR Green DNA, 72 h; series mostly up to 28.7 µM
Summary of the method: as §2

[9] = tested on: W2; test: as above; settings: P. falciparum in erythrocytes, SYBR Green DNA, 72 h; series mostly up to 28.7 µM
Summary of the method: as §2

[10] = tested on: NIH3T3; test: Cytotoxic Profiling of Annotated Libraries Using Quantitative High-Throughput Screening (AID 1296008); settings: Five cell lines viability, CellTiter-Glo ATP luminescence, 48-72 h; max response: stronger effect = lower value; on max response: on the % scale 0 is the no-effect control and ±100 the full control effect
Summary of the method: as §1
Further: nearly all actives have a fitted effect of over 60% in size.
Potency means the concentration at half of the fitted maximal effect.

O=C(Nc1ccc2c(c1)CCN(Cc1ncn[nH]1)C2)c1ccccc1-c1ccc(C(F)(F)F)cc1
active: Potency [2] 23.1 µM
inactive: max response [1] -23.1% | max response [3] 0.241% | max response [4] 1.94%

O=C1CC[C@@H](C(=O)N2CSC[C@H]2C(=O)O)N1 ([pGlu]-[Thz]-OH)
inactive: Potency [5] | Potency [6] | Potency [7] | Potency [8] | Potency [9] | max response [1] -1.65% | max response [2] -11.6% | max response [3] 2.27% | max response [4] -5.47% | outcome [4] | outcome [10]

O=C(/C=C/c1ccccc1)NCCO
inactive: Potency [5] | Potency [6] | Potency [7] | Potency [8] | Potency [9] | outcome [1] | max response [2] -1.9% | max response [3] -18% | max response [4] 9.29% | max response [10] 3.14%

O=[N+]([O-])c1ccc(CNc2nc(NCc3cccc(C(F)(F)F)c3)nc3nc[nH]c23)cc1
inactive: max response [1] -5.54% | max response [2] -22% | max response [3] 0.807% | outcome [4] | outcome [10]

CC1(C)[C@@H](O[C@H]2O[C@H](C(=O)O)[C@@H](O)[C@H](O)[C@H]2O[C@@H]2O[C@H](C(=O)O)[C@@H](O)[C@H](O)[C@H]2O)CC[C@]2(C)[C@H]3C(=O)C=C4[C@@H]5C[C@@](C)(C(=O)O)CC[C@]5(C)CC[C@@]4(C)[C@]3(C)CC[C@@H]12
inactive: max response [1] -24.4% | max response [2] -5.35% | max response [3] -32.3%

Cc1ccc2c(n1)Oc1ccc(C(C)C(=O)OCC(=O)N(C)C)cc1C2 (centres undefined)
inactive: max response [1] 4.34% | outcome [2] | max response [3] 0.244% | max response [4] -21.6% and -9.27% | max response [10] -8.07% and -9.75%

C#CC1(O)CC[C@H]2[C@@H]3CCC4=CCCC[C@@H]4[C@H]3CC[C@@]21C (some centres undefined)
inactive: max response [1] -8.11% | outcome [2] | outcome [3] | max response [4] -2.21% | max response [10] -0.384%

Nc1ccc(C(=O)O)c(O)c1
inactive: Potency [5] | Potency [6] | Potency [7] | Potency [8] | Potency [9] | max response [1] -0.825% | max response [2] 3.06% | outcome [3] | max response [4] -11.5% | outcome [10]

CC(=O)c1ccc(OCC(=O)N2CCCCC2)cc1
inactive: max response [1] 2.04% | max response [2] -3.89% | max response [3] -0.673% | outcome [4] | outcome [10]

Cc1c(N)c(=O)n(-c2ccccc2)n1C
inactive: max response [1] 4.52% | max response [2] -1.84% | outcome [3] | max response [4] -14.7% | max response [10] -4.09%

COc1cc2c3cc1Oc1cc(ccc1O)C[C@@H]1c4c(cc(OC)c(O)c4Oc4ccc(cc4)C[C@@H]3N(C)CC2)CC[N+]1(C)C
inactive: Potency [5] | Potency [6] | Potency [7] | Potency [8] | Potency [9] | max response [1] 1.72% | outcome [2] | max response [3] 1.8% | max response [4] -2.77% | max response [10] 4.48%

CN1CCN(c2cc3c(nn2)Oc2ccccc2N3C)CC1
inactive: Potency [5] | Potency [6] | Potency [7] | Potency [8] | Potency [9] | max response [1] -2.91% | outcome [2] | outcome [3] | max response [10] -0.755%

Nc1cc(-c2ccncc2)c[nH]c1=O
inactive: Potency [5] | Potency [6] | Potency [7] | Potency [8] | Potency [9] | outcome [1] | max response [2] 1.99% | max response [3] 3.01% | max response [10] -0.0001%

C/C(=N\O)c1ccc(OCC(=O)N2CCCCC2)cc1
inactive: max response [1] -1.81% | max response [2] 2.8% | max response [3] 2.33% | max response [10] -0.0363%

Nc1c(CC(=O)O)cccc1C(=O)c1ccc(Br)cc1
inactive: Potency [5] | Potency [6] | Potency [7] | Potency [8] | Potency [9] | max response [1] 4.53% | max response [2] 2.21% | outcome [3] | max response [4] 0.539% | max response [10] 2.91%

[O-][n+]1ccccc1SSc1cccc[n+]1[O-]
active: Potency [5] 0.891 µM | Potency [6] 0.891 µM | Potency [7] 0.891 µM | Potency [8] 0.891 µM | Potency [9] 0.757 µM | Potency [1] 0.461 µM | Potency [2] 0.411 µM | Potency [3] 0.731 µM | Potency [10] 0.164 µM

CCCSc1ccc2nc(NC(=O)OC)[nH]c2c1
inactive: Potency [5] | Potency [6] | Potency [7] | Potency [8] | max response [3] -6.26%
active: Potency [1] 5.96 µM | Potency [2] 0.75 µM | Potency [10] 1.88 µM

O=C(CCN1CCN(CCO)CC1)N1c2ccccc2Sc2ccc(C(F)(F)F)cc21
inactive: Potency [5] | Potency [7] | max response [1] -6.26% | max response [2] -1.82% | max response [3] -4.28% | max response [4] -4.21% | max response [10] 1.15%
active: Potency [9] 7.57 µM

CCCCCCCCCCCC(=O)[O][Sn]([CH2]CCC)([CH2]CCC)[O]C(=O)CCCCCCCCCCC
inactive: Potency [5] | Potency [6] | Potency [7] | Potency [8] | Potency [9] | max response [1] -26.6% | max response [2] -9.3% | outcome [3] | max response [10] 4.84%
